# Assay results reported in PubChem BioAssay (NCI).
# Compounds without any hit were thinned out: in the full panel of roughly 83,000, 20% have a hit.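 The test compound was applied at a single concentration to cells in 96-well plates for 48 hours, and percent growth was recorded.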 Unmarked numbers belong to inactive results. Active and inactive are the calls of the source. How the source made its calls: active means growth percent below 10; inactive means the rest.
# Tests used:
# Test in all cases: NCI-60 one-dose screen, 48 h (100 = growth as untreated, 0 = no growth, -100 = all killed)
# Conditions in all cases: 10 µM unless noted
# T-47D breast = tested on: T-47D breast
# BT-549 breast = tested on: BT-549 breast
# MDA-MB-435 melanoma = tested on: MDA-MB-435 melanoma
# SW-620 colon = tested on: SW-620 colon
# MCF7 breast = tested on: MCF7 breast
# HCT-116 colon = tested on: HCT-116 colon
# HCC-2998 colon = tested on: HCC-2998 colon
# KM12 colon = tested on: KM12 colon
SMILES,growth (T-47D breast),growth (BT-549 breast),growth (MDA-MB-435 melanoma),growth (SW-620 colon),growth (MCF7 breast),growth (HCT-116 colon),growth (HCC-2998 colon),growth (KM12 colon)
CCN(CC)CC(O)CNc1ccc(NCC2CO2)c2c1C(=O)c1ccccc1C2=O (stereo unspecified),-3.27% (active),-56.9% (active),-62.4% (active),-28.7% (active),-13% (active),-11.2% (active),-83.5% (active),-69.1% (active)
Cc1cc(I)nc2ccccc12,95.8%,104%,112%,107%,101%,106%,103%,115%
O=C(OC12CC3CC(CC(C3)C1)C2)c1ccc(NCc2cc(O)ccc2O)cc1,-70% (active),-81.6% (active),-46% (active),-53.8% (active),6.06% (active),-82.9% (active),-73.6% (active),-60.7% (active)
Cn1c(-c2ccccc2)c(/C=C/C2=[N+](C)c3ccccc3C2(C)C)c2ccccc21,-3.22% (active),22.1%,2.09% (active),14.3%,4.58% (active),9.76% (active),27%,-22.8% (active)
Cc1nc(Sc2nc3ccc([N+](=O)[O-])cc3s2)sc1C,27%,-10.4% (active),29.6%,11.5%,1.58% (active),2.1% (active),71.3%,36.6%
CCN1CCCC(Nc2cc(C)nc(/N=C(/N)Nc3ccc(Cl)c(Cl)c3)n2)C1 (stereo unspecified),-49.2% (active),-59.5% (active),-51.7% (active),-59.3% (active),-73.5% (active),-54.9% (active),-71.5% (active),-14.8% (active)
Cc1ccc(/C=C2\CNC/C(=C\c3ccc(C)cc3)C2=O)cc1,14%,-72.2% (active),-47.5% (active),-44.1% (active),1.76% (active),-60% (active),-81.3% (active),-78.6% (active)
CC/C(=C(/CC)c1ccc(O)cc1)c1ccc(O)cc1,72.4%,64.3%,-18.7% (active),44.6%,26.2%,29.3%,70.2%,44.1%
CC(=O)c1c(O)c(C)c(O)c2c1OC1=CC(=O)C(C(C)=O)C(=O)C12C (stereo unspecified),102%,55.8%,78.5%,74.7%,128%,94%,58.1%,72.6%
O=C1/C(=C/c2ccccc2)CCC/C1=C\c1ccccc1,82%,80.5%,13.2%,22%,30.7%,-79% (active),81.4%,10.1%
N=C(N)Sc1cccc[n+]1[O-],63.1%,80.3%,62.9%,46.9%,14.6%,9.31% (active),74.7%,55.1%
CCc1cccc(CC)c1N1C(=O)C=CC1=O,102%,116%,111%,108%,110%,88.5%,117%,110%
Nc1cc(-c2ccccc2)ccc1O,88.3%,79.3%,111%,121%,102%,98.1%,83.8%,102%
O=C(CCl)N(c1ccccc1)c1ccccc1,110%,106%,98%,108%,102%,111%,119%,106%
CCCCCC/C=C1\CCC(CN2CCCC2)C1=O (stereo unspecified),77.7%,104%,109%,97.9%,7.97% (active),84.5%,107%,75.4%
Cc1cc(C(N)=O)cc(C)c1C(=O)OCCCl,95.8%,111%,98%,103%,101%,97%,95.8%,93.6%

SMILES,growth (T-47D breast),growth (BT-549 breast),growth (MDA-MB-435 melanoma),growth (SW-620 colon),growth (MCF7 breast),growth (HCT-116 colon),growth (HCC-2998 colon),growth (KM12 colon)
CN(C)c1ccc(C(C#N)(c2ccccc2)c2ccc(N(C)C)cc2)cc1,41.8%,72.9%,84.2%,43.3%,39.9%,30.8%,51.2%,65.5%
CC1(C)OCC(COC(c2ccccc2)(c2ccccc2)c2ccccc2)O1 (stereo unspecified),84.3%,119%,106%,104%,100%,89.7%,97.4%,96.5%
Oc1ccc(Br)cc1Sc1cc(Br)ccc1O,17.7%,43.8%,56.7%,64.1%,59.2%,34.3%,91.7%,92.9%
OCCOSCCO,110%,110%,109%,105%,97.7%,102%,111%,112%
O=C1C=CC(=O)N1c1cccc2c1CCCC2,86.5%,112%,88.5%,99.6%,88.3%,95%,118%,109%
Cc1nc([N+](=O)[O-])c(Sc2nncc(-c3ccccc3)n2)n1C,15.3%,66.6%,76.3%,77.1%,43.8%,53.2%,98.3%,104%
NC(CS/C(Cl)=C/Cl)C(=O)O (stereo unspecified),-7.75% (active),51%,58.6%,104%,45.1%,84.4%,102%,98.1%
O=C1C=CC(=O)N1c1cc(Cl)c(Cl)cc1Cl,103%,97.9%,106%,110%,87.8%,90%,103%,106%
CCCCCCCCCCCC[n+]1ccc(CCCCCCCCC)cc1,-62.3% (active),-27.3% (active),-85.5% (active),-67% (active),-5.44% (active),-91% (active),-79.5% (active),-74.4% (active)
C=C(C(N)=O)C(N)C(=O)O (stereo unspecified),106%,108%,123%,109%,102%,92.4%,108%,95.9%
COC(=O)Nc1nc2ccc(C3(c4ccc(F)cc4)OCCO3)cc2[nH]1,47.1%,47.5%,-53.3% (active),30.7%,15.7%,25.2%,16.7%,25.6%
CCCCCCCCCCCCCCCCCC1=NCCCN1CCO,103%,99.9%,115%,98.9%,86.7%,114%,93.4%,106%
CC(O)C(O)C(O)C(O)C(O)C(=O)NNc1ccccc1 (stereo unspecified),76.4%,105%,86.4%,75.6%,88.1%,87.6%,95.1%,85.7%
O=C(c1ccccc1)c1ccc(O)c2ncccc12,10.6%,56.3%,56.7%,17.1%,10.5%,13.7%,35.8%,27%
O=C1C=CC(=O)N1c1ccc(O)cc1,83.3%,103%,107%,95.6%,102%,106%,105%,109%
NC(=S)N/N=C\c1nccc2c(N)cccc12,11%,41%,30.3%,37.2%,22.1%,19.2%,44.4%,26.7%
